# Assay results taken from PubChem BioAssay AID1259422 (The Scripps Research Institute Molecular Screening Center, 2018).
# The whole screen tested about 640,000 compounds, of which about 9,300 (1.5%) were called active. The full list was thinned out, with actives kept by preference. A number with no mark means an inactive call. Cut-off read from the data, not from the text of the source: active = inhibition above about 32%; inactive = the rest.
# Assay: TEAD-YAP interaction inhibition, primary screen, TEAD-YAP interaction inhibitor project, luminescence, HEK-TIYL cells (AID 1259422);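 note: 0% = median of test compound wells and 100% = reference inhibitor wells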
# Conditions: TEAD-Gal4/YAP UAS-luciferase luminescence, at 9.12 µM, hits give high values
row,Structure (SMILES),inhibition
1,CCCN1C(=O)c2ccccc2NC1c1ccc(OC)c(COc2ccc(Cl)cc2)c1 (stereo not given),1.41%
2,CCOC(=O)c1c(NC(=O)C(C)Sc2nnc(CNC(=O)c3ccc(Cl)cc3Cl)n2C)sc2c1CCCC2 (stereo not given),5.37%
3,CCCCc1ccc(-c2nc(C=Nc3cc([N+](=O)[O-])ccc3C)c(O)o2)cc1,-9.75%
4,CCC(=O)Nc1ccc(NC(=O)COc2ccc(Br)cc2)cc1C,0.24%
5,Cc1cccc(NC(=O)CSc2nc3ccc([N+](=O)[O-])cc3[nH]2)c1,8.94%
6,COc1ccc(-c2nc3ncnc(Nc4ccccc4)c3[nH]2)cc1,0.52%
7,CCCCNC(=O)NNC(=O)CSc1nc2ccccc2s1,9.84%
8,Cc1ccc(/C=C2/SC(=Nc3ccccc3Cl)NC2=O)cc1,37.2% (active)
9,O=[N+]([O-])/C=C\c1ccc(N2CCCCC2)cc1,31.3%
10,CCCCCCc1cc2cc(-c3cn4c(n3)sc3cc(Cl)ccc34)c(=O)oc2cc1O,-3.76%
11,O=C(Nc1ccccc1F)c1oc2cccnc2c1NC(=O)C1CC1,2.6%
12,CCc1ccccc1N(CC(=O)Nc1cccc(F)c1)S(C)(=O)=O,-13.9%
13,CSC1=C(C#N)C(c2ccccc2[N+](=O)[O-])C2=C(CC(C)(C)CC2=O)N1 (stereo not given),15.7%
14,Cc1cc(OCc2nc(SCC(=O)N(C)C)n[nH]2)ccc1Cl,-1.92%
15,CCOc1ccc(C2N(c3cccc(Cl)c3)C(=O)C3CCCN32)cc1OC (stereo not given),0.7%
16,CCN1/C(=C/c2ccc3ccc(C)cc3[n+]2CC)Sc2ccccc21,87.4% (active)
17,c1ccc(-c2nc3nc(-c4cccs4)cn3nc2-c2ccccc2)cc1,-28.9%
18,COc1cc(Br)cc(/C=N/NC(=O)c2cc(-c3ccccc3)n[nH]2)c1O,15.7%
19,Cc1noc(C)c1NC(=O)N1CCC2(CC1)OCc1ccccc1O2,-5.79%
20,O=c1c(/C=N/Nc2ccc(C(F)(F)F)cn2)c(Cl)nc2ccccn12,52.1% (active)
21,O=[N+]([O-])c1ccc2c(c1)nc1ccccn12,-11.7%
22,COc1ccccc1C1C(C(=O)N2CCCCC2)=C(C)Nc2nc3ccccc3n21 (stereo not given),1.41%
23,Cc1cccc2nc(NC(=O)c3ccnn3C)sc12,-7.31%
24,O=[N+]([O-])c1ccccc1S(=O)(=O)Nc1cccc2cccnc12,32.8% (active)

row,Structure (SMILES),inhibition
1,COc1cc(OC)c(OC)cc1CN1CCN(c2ccccc2F)CC1,2.95%
2,COc1cccc(C(=O)NC(=S)Nc2cccc(C(=O)O)c2)c1,30.7%
3,CCOC(=O)c1c(NC(=O)c2cc(OC)c(OC)c(OC)c2)sc(C(=O)N2CCCC2)c1C,-7.23%
4,CCOC(=O)C1=C(c2ccccc2)N=c2s/c(=C\c3ccc4c(c3)OCO4)c(=O)n2C1c1ccc(OC)c(OC)c1 (stereo not given),6.04%
5,N#CC1=C(SCC(=O)OCc2ccccc2)NC(=O)CC1c1ccc(F)cc1 (stereo not given),6.22%
6,COc1ccc(Cc2nc3sc4c(c3c(=O)n2N)CCCC4)cc1OC,29.2%
7,Cc1cccc(-n2nc3c(c2NC(=O)c2ccc4c(c2)OCO4)CSC3)c1C,3.84%
8,COc1ccc(/C=C2/C(=O)NN(c3cccc(Cl)c3)C2=O)cc1,5.26%
9,O=C(c1cccc(Cl)c1)N1CCN(c2ccc([N+](=O)[O-])c(N3CCOCC3)c2)CC1,13.5%
10,O=C(Nc1ccccc1Br)c1ccc(Cl)c([N+](=O)[O-])c1,-1.84%
11,Cc1cccc(C2c3[nH]c4ccccc4c3CCN2C(=O)Cn2nc(C)nc2C)n1 (stereo not given),-0.52%
12,O=C(O)CCNCCC(=O)c1ccccc1,-12.1%
13,O=C(CNS(=O)(=O)c1cccc2nonc12)NCc1ccccc1,8.04%
14,COc1cccc(/C=N/Nc2nc(=O)[nH]nc2C)c1OC,-7.82%
15,CCOC(=O)c1ccc(NC(=O)CSc2nnnn2-c2ccc([N+](=O)[O-])cc2)cc1,-1.87%
16,Cc1ccc(-c2ncn(-c3ccc(Nc4ncc(F)c(-c5cccc(N6CCOCC6)c5)n4)cc3)n2)cn1,28.1%
17,O=C(NC1CCCc2ccccc21)c1ccc2nccnc2c1 (stereo not given),-5.54%
18,Cc1nnc(SCc2cccc3ccccc23)[nH]c1=O,-2.21%
19,CCc1ccc(N/C(SCc2cccc([N+](=O)[O-])c2)=C(/C#N)C(=O)NCc2ccco2)cc1,-0.35%
20,Cc1ccnc(NC(c2ccccc2Cl)c2ccc3cccnc3c2O)c1 (stereo not given),77.9% (active)
21,Cn1cc(-c2cc(Nc3ccc(N4CCOCC4)cn3)ncc2Cl)cn1,38.9% (active)
22,COCCNC(=O)c1ccc2c(c1)N=C(C)c1cc(C)ccc1S2,67.6% (active)
23,Cc1ccc2nc3c(nc2c1)C(=O)c1ccccc1-3,46.8% (active)
24,CCc1ccccc1N1C(=O)NC(=O)/C(=C\c2cc(C)n(-c3cccnc3)c2C)C1=O,-3.42%

row,Structure (SMILES),inhibition
1,Ic1ccc2ncnc(NCC3CCCO3)c2c1 (stereo not given),25.4%
2,COc1ccc(C(=O)Nc2nc(C)cs2)c(OC)n1,89.4% (active)
3,O=c1c(Cl)c(Cl)cnn1-c1nc2ccccc2[nH]1,56.5% (active)
4,Cc1ccsc1/C=N/NS(=O)(=O)c1ccc(Br)cc1,-2.4%
5,Cc1cncn(CC(=O)NCCc2csc(-c3ccccc3)n2)c1=O,-3.04%
6,COc1ccccc1N1CCN(S(=O)(=O)c2cc(C)ccc2OC)CC1,-9.44%
7,COc1ccc(-c2nc(NCCOc3ccccc3)nc(OC)n2)cc1,-21.8%
8,CCCOc1ccc2cc(-c3csc(N)n3)c(=O)oc2c1,59.4% (active)
9,O=C(c1cccc2nc3ccccc3nc12)N1CCCCCC1,-1.97%
10,CCCNc1ccc2ncc(-c3ccco3)n2n1,3.49%
11,O=C1C(Nc2ccc(F)c(F)c2)=C(N2CCCCC2)C(=O)c2ccccc21,-7.95%
12,O=C(CSc1n[nH]c(=O)[nH]c1=O)N/N=C/c1cccnc1,10.8%
13,COc1ccc(S(=O)(=O)NCCN)cc1,4.56%
14,Cc1ccc(Nc2nc(-c3ccc(Br)cc3)cs2)cc1Cl,-7.82%
15,COc1ccc(-c2cn3ccc(C)cc3n2)cc1F,78.7% (active)
16,FC(F)(F)c1cccc(CNc2nc(Nc3ccc(N4CCOCC4)cc3)nc3c2ncn3-c2ccsc2)c1,-6.95%
17,CCc1ccccc1NC(=O)Cc1ccc([N+](=O)[O-])cc1,2.99%
18,O=C(c1n[nH]c(=O)c2ccccc12)N1CCN(Cc2ccccc2)CC1,-7.02%
19,O=C(c1ccccc1Cl)N1CCCCC1,2.65%
20,COC(=O)c1sc(NC(=O)C2(C)CC2(Cl)Cl)c(C#N)c1C (stereo not given),38.3% (active)
21,CC(C)C[C@@H]1NC(=O)[C@@H]2C[C@H](NC(=O)Nc3ccccc3)CN2C1=O,3.71%
22,CC(C)(C)c1ccc(OCC(=O)Nc2cc([N+](=O)[O-])ccc2O)cc1,77.8% (active)
23,OCCCNc1ccc2ncc(-c3ccc(N4CCOCC4)cc3)n2n1,19.8%
24,Cc1ccc(-c2nc3cc(C(C)C)ccc3o2)cc1N,80.7% (active)

row,Structure (SMILES),inhibition
1,O=C(c1ccc([N+](=O)[O-])cc1)N1CCN(c2cccc(Cl)c2)CC1,-1.04%
2,Cc1ccc(Nc2nc(-c3cccs3)cs2)cc1,64.2% (active)
3,CCOC(=O)N1CCN(S(=O)(=O)c2ccc(C(=O)Nc3nc(-c4ccccc4)c(C)s3)cc2)CC1,-2.44%
4,Brc1ccc2ncnc(NCc3cccnc3)c2c1,34.6% (active)
5,CC(C)n1cnc2c(NC3CC3)nc(-c3ccc(N4CCOCC4)nc3)nc21,1.84%
6,CCN(CC)CCNC(=O)c1c(CSc2ccccc2)n(C)c2cc(Br)c(OC)cc12,6.43%
7,CCOC(=O)Cn1c(=O)oc2cc(S(=O)(=O)N3CCN(CC)CC3)ccc21,-3.33%
8,NC1=NC(=O)/C(=C\c2ccc3ncccc3c2)S1,52.6% (active)
9,CCOC(=O)c1cnn(-c2nc3ccccc3s2)c1CNC(C)c1ccco1 (stereo not given),-20.8%
10,COc1cc(Nc2nc(Nc3nccc4ccccc34)nc3c2ncn3-c2ccsc2)cc(OC)c1OC,12.9%
11,Cc1nc2ccccn2c1CN1CCN(CC(O)COCc2ccc(Cl)cc2)CC1 (stereo not given),22.8%
12,COc1ccc(/C=C2\C(=O)N(c3ccc(Cl)c(C(=O)O)c3)N=C2C)cc1Br,0.17%
13,O=C(/C=C\c1ccccc1)N1CCN(Cc2nnnn2-c2cccc(F)c2)CC1,14.7%
14,Cc1nc(-c2cncc(-c3ccc(F)cc3)c2)cc(=O)[nH]1,5.59%
15,COc1ccc(-c2nc3ccccc3n2Cc2ccccc2)cc1OC,-0.42%
16,Cc1cc(-c2nc3cc(N)ccc3o2)ccc1Br,1.99%
17,CCn1c(N2CCC(C(=O)NCCc3ccc(O)cc3)CC2)nc2ccccc21,4.47%
18,Clc1ccccc1OCc1nn2c(Cc3ccccc3)nnc2s1,-7.7%
19,O=C(N/N=C/c1ccc2c(c1)OCO2)c1cc(O)c(O)c(O)c1,9.47%
20,CC(=O)c1ccc(N2CCN(c3cccc[n+]3C)CC2)cc1,-8.59%
21,O=c1c2nccnc2[nH]c(=S)n1CCc1ccccc1,32.2% (active)
22,Cc1cccnc1NC(=S)NC(=O)c1cc2ccccc2o1,-26.1%
23,COc1cccc(/C=N/Nc2ncnc3nc[nH]c23)c1OC,37.2% (active)
